Experimental data as given in PubChem BioAssay (Tox21).
Inconclusive results are not listed. A number with no mark means an inactive call. Calls follow the shape of the dose curve; as a rule, active = well fitted cell-killing curve with a large enough effect in the repeat runs; inconclusive = weak or mixed curves, or effect the other way; inactive = flat fitted curve, though single readings scatter.

experiment: qHTS assay to identify small molecule antagonists of the estrogen receptor alpha (ER-alpha) signaling pathway using the BG1 cell line in the presence of 0.1 nM 17-beta-estradiol - cell viability counter screen (AID 1259241); conditions: VM7Luc4E2 (BG1) viability, CellTiter-Fluor protease, 22 h, 0.1 nM estradiol agonist added; series mostly up to 92.4 µM; activity change, negative = cytotoxicity: at the top concentration; also: nearly all actives have a fitted effect of over 40% in size
Description: National Center for Advancing Translational Sciences [NCATS]
NIH Chemical Genomics Center [NCGC]
U.S. Environmental Protection Agency [EPA]
National Institutes of Environmental Health Sciences [NIEHS]
National Toxicology Program [NTP]
U.S. Food and Drug Administration [FDA]
Estrogen receptor (ER), a member of the nuclear hormone receptor plays an important role in development, metabolic homeostasis and reproduction. Two subtypes of ER, ER-alpha and ER-beta, have similar expression patterns with some uniqueness in both types. Endocrine disrupting chemicals (EDCs) and their interactions with steroid hormone receptors like ER causes disruption of normal endocrine function. Therefore, it is important to understand the effect of environmental chemicals in ER signaling pathway. For identifying ER antagonists, VM7Luc4E2 cell line was used to screen against Tox21 compound libraries.
VM7Luc4E2 cell line (provided by Denison MS, University of California) endogenously express full-length ER-alpha and is stably transfected with a plasmid containing four estrogen responsive elements (ERE) upstream of a luciferase reporter gene. The current screening for identification of ER-alpha inhibitors against Tox21 compound libraries used lower concentration (0.1 nM) of 17beta-Estradiol as a stimulator. The cytotoxicity of the Tox21 compound libraries against VM7Luc4E2 cell line was tested by measuring live-cell protease activity using CellTiter-Fluor assay in the same wells.
Tox21 Assay Protocol Summary:
VM7Luc4E2 cells were cultured in phenol red free assay medium containing 10% charcoal stripped FBS for 5 days prior to the assay. The cells were dispensed at 4,000 cells/well in 4 uL of assay medium into white wall/solid-bottom 1536-well plates (Corning Life Sciences, Corning, NY) using a Multidrop Combi (ThermoFisher Scientific, Waltham, MA) dispenser. After the assay plates were incubated at 37C and 5% CO2 for 24 hr, 23 nL of compounds dissolved in DMSO, positive controls or DMSO only was transferred to the assay plates by a Pintool station (Kalypsys, San Diego, CA). The transfer of compounds was followed by the addition of 1 uL of 0.1 nM (final concentration) agonist (17beta-Estradiol)/assay medium using a Flying Reagent Dispenser (FRD, Aurora Discovery, San Diego, CA). The plates were incubated at 37C and 5% CO2 for 22 hr. For cytotoxicity assay, 1 uL of CellTiter-Fluor reagent (Promega Corporation, Madison, WI) was added to each well using the FRD and after 30 min incubation at 37C and 5% CO2, The fluorescence intensity was measured using ViewLux plate reader (PerkinElmer, Shelton, CT).
% is scaled to controls: 0 for no effect and ±100 for the full control effect.

Row | Compound | activity change, negative = cytotoxicity
1 | CCCCCCCCCC(C)C=O (stereo not given) | 5.87%
2 | CC(=O)Nc1ccccc1O | 1.03%
3 | CNc1ccccc1 | -4.09%
4 | C1=COCCC1 | 5.02%
5 | Oc1ccc(Oc2ccccc2)cc1 | -0.321%
6 | CC(C(=O)O)c1ccc(/C=C2\CCCCC2=O)cc1 (stereo not given) | 9.4% [at 42.5 µM]
7 | COc1cc(C)c(Cc2cnc(N)nc2N)cc1OC | 1.36% [at 42.5 µM]
8 | CCCCCCCCOCCCN | -5.21%
9 | CCc1ccc(C(=O)C(C)CN2CCCCC2)cc1 (stereo not given) | 1.45% [at 42.5 µM]
10 | Nc1ccc(F)cc1F | 0%
11 | N#Cc1ccc(CC(=O)c2cccc(C(F)(F)F)c2)cc1 | 1.81%
12 | CCCCCCC/C=C/C=O | 0.753%
13 | CC1(C)[C@@H]2CC[C@]3(C2)[C@@H]1C(=O)CCC3(C)C | 12.4%
14 | CC1=CC(=C(c2ccc(N)cc2)c2ccc(N)cc2)C=CC1=N | -17.9% [at 8.39 µM]
15 | COC=O | 7.16% [at 8.39 µM]
16 | O=C1c2ccccc2C(=O)C1c1ccc2ccccc2n1 | -11.8% [at 42.5 µM]
17 | CCCCC(CC)COCCC#N (stereo not given) | -24.8%
18 | CCC(=O)O[C@]1(C(=O)COC)[C@@H](C)C[C@H]2[C@@H]3CCC4=CC(=O)C=C[C@]4(C)C3(F)[C@@H](O)C[C@@]21C (stereo not given in full) | 2.94% [at 42.5 µM]
19 | O=C(c1ccc(Cl)cc1)c1ccc(Cl)cc1 | -0.594%
20 | CC(=O)Nc1ccn(C2COC(COC(=O)c3ccccc3)O2)c(=O)n1 (stereo not given) | 8.55% [at 42.5 µM]

Row | Compound | activity change, negative = cytotoxicity
21 | O=C(Cl)c1cc(Cl)cc(Cl)c1 | 0%
22 | O=C(O)c1c2ccccc2cc2ccccc12 | -0.601%
23 | O=C(OCCCCCOC(=O)c1ccccc1)c1ccccc1 | -1.16%
24 | C=CC(=O)NC(C)(C)C | 0.978%
25 | CC(C)(C)NCC(O)COc1ccc(NC(=O)NC2CCCCC2)cc1 (stereo not given) | -0.36% [at 42.5 µM]
26 | CC(C)Cc1nccs1 | -2.48%
27 | CCCC1CCCC(=O)O1 (stereo not given) | -6.28%
28 | Cc1cc(C)c(C)c(O)c1 | 3.54%
29 | O=C1CCCN1CCO | -14.9%
30 | CC(C)=CCC/C(C)=C/C=N/O | 0.876%
31 | CCOc1ccc(NC(C)=O)cc1N | 0%
32 | CCCCCCCCCCCCN1CCOCC1 | 0.0137%
33 | Cc1ccc(Cl)c(OCC(O)CNC(C)(C)C)c1 (stereo not given) | -3.21% [at 42.5 µM]
34 | CC1=C(C)C(=O)C(CCCCC#CCCCC#CCO)=C(C)C1=O | -13.6% [at 42.5 µM]
35 | CCCCCCCCCCCC(=O)OCC | 7.83%
36 | Nc1cccc2c(=O)[nH][nH]c(=O)c12 | 0%
37 | Clc1cccc(C(c2ccc3nc[nH]c3c2)n2ccnc2)c1 (stereo not given) | 3.34% [at 42.5 µM]
38 | C[C@H]1C[C@H]2[C@@H]3CCC4=CC(=O)C=C[C@]4(C)[C@@]3(F)[C@@H](O)C[C@]2(C)[C@@]1(O)C(=O)COP(=O)(O)O | 1.14%
39 | Cc1c(-c2cccnc2)c2ccccc2n1CCCCC(=O)O | 3.92%
40 | FC1(F)C(F)(F)C(F)(F)C2(F)C(F)(C1(F)F)C(F)(F)C(F)(F)C1(F)C(F)(F)C(F)(F)C(F)(F)C(F)(F)C12F (stereo not given) | 3.05%
